Screening results (PubChem)
DAX1 inh-1 – NR0B1 (DAX1) inhibition; 340,000 tested, 0.99% active; inhibition, % at 6.75 µM; P51843; HEK293 Gal4-DAX1 luciferase reporter, luminescence;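 active = inhibition above the mean over all tested compounds plus 3 SD, cut at about 4.2% in these data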;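 also: 0% = DAX1-transfected cells with DMSO and 100% = empty-vector control cells with DMSO; inhibition shows as a rise in luminescence from relieved DAX1 repression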
Target sequence (P51843 207-470 limits assumed): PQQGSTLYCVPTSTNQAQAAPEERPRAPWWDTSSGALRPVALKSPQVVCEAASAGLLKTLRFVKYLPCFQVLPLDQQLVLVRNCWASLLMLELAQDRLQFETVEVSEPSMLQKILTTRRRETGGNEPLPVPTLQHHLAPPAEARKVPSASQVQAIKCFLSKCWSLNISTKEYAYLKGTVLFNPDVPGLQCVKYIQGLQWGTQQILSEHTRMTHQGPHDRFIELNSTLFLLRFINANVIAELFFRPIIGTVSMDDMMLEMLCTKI
SMARCA2 act – activators of SMARCA2 function | MG213 cells, MMTV-luciferase reporter, dexamethasone, overnight | activation, % at 9.1 µM | 370,000 tested, 1% active | AID 652017; in the data active = activation above about 7.8%;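 also: 0% = vehicle wells and 100% = reference activator wells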
ssDAF-12 act – activators of S. stercoralis DAF-12 nuclear receptor | 370,000 tested, 1% active | AID 652126 | activation, % at 6.8 µM | HEK293 ssDAF-12/GRIP1 lit1-tk-luc reporter, luminescence; % of 3 µM dafachronic acid response;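 active = activation above the mean over all tested compounds plus 3 SD, cut at about 0.9% in these data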;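 also: 0% = DMSO-only wells and 100% = 3 µM delta7-dafachronic acid wells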
DAX1 inh-2 – inhibitors of DAX1 repression of SF-1 activated StAR promoter; HEK293T StAR-luciferase reporter, SF-1/DAX-1 repression relief; inhibition, % at 6.8 µM; 370,000 tested, 1.1% active;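 active = inhibition above the mean over all tested compounds plus 3 SD, cut at about 3.6% in these data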;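 also: 0% = DAX-1 cells with DMSO and 100% = cells lacking DAX-1 with DMSO; higher inhibition means more luminescence from relief of DAX-1 repression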
hcDAF-12 act – activators of H. contortus DAF-12 nuclear receptor | HEK293 hcDAF-12 lit1-tk-luc reporter, luminescence; 0% DMSO, 100% Δ7-dafachronic acid | activation, % at 6.8 µM | 370,000 tested, 1.4% active | AID 652067;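 active = activation above the mean of all tested compounds plus 3 SD, cut at about 5.5% in these data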;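 also: 100% = response to 3 µM Δ7-dafachronic acid high control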
hgDAF12 agonist – activates the H. glycines DAF-12 receptor ligand-binding domain | activation, % at 6.8 µM | AID 687014 | 370,000 tested, 1.8% active | HEK293 GAL4-hgDAF12 UAS-luciferase reporter, agonist luminescence; normalized to butyrate control;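 active = activation above a cutoff set at the mean of all screened compounds plus 3 SD, cut at about 10% in these data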;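 also: 0% = DMSO wells and 100% = sodium butyrate wells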
* = called active by the depositor. An excerpt weighted towards active compounds, which were near 4.8% of everything screened.

What do the screens show for `COc1cccc(-c2cc3nc(NCc4cccnc4)n(C)c(=O)c3s2)c1`?
SMARCA2 act: 1.9; ssDAF-12 act: 1.0*; DAX1 inh-2: 2.0; hcDAF-12 act: 5.1; hgDAF12 agonist: 8.9

Results for COc1cccc(CN(C)C(=O)Cc2c[nH]c3ccccc23)c1 ?
DAX1 inh-1: -0.4; SMARCA2 act: 2.1; ssDAF-12 act: 0.8; DAX1 inh-2: 0.8; hcDAF-12 act: 6.1*; hgDAF12 agonist: 7.2

Results for Cc1cc(=O)nc2c3ccccc3n(CC(=O)NCCCN3CCCC3=O)n12 ?
DAX1 inh-1: 1.0; SMARCA2 act: -0.9; ssDAF-12 act: 0.0; DAX1 inh-2: 1.4; hcDAF-12 act: 6.0*; hgDAF12 agonist: 3.2

How did COC(=O)c1ccc(C2NC(C(=O)O)CS2)cc1 (centres undefined) do in these assays?
DAX1 inh-1: 4.6*; SMARCA2 act: 4.9; ssDAF-12 act: -1.3; DAX1 inh-2: -1.0; hcDAF-12 act: 0.2; hgDAF12 agonist: 3.7

How did N#Cc1ccccc1OCC(=O)NC(=O)NCc1ccco1 do in these assays?
DAX1 inh-1: 7.0*; SMARCA2 act: 2.8; ssDAF-12 act: -0.7; DAX1 inh-2: 1.4; hcDAF-12 act: 0.6; hgDAF12 agonist: 11.3*

What do the screens show for `CCN1C[C@@H]2[C@@H]3C(=O)N(Cc4ccccc4)C(=O)[C@@H]3[C@](Cc3ccccc3)(C1=O)N2C(=O)c1ccccc1`?
DAX1 inh-1: -0.6; SMARCA2 act: -0.3; ssDAF-12 act: -1.1; DAX1 inh-2: 0.3; hcDAF-12 act: -1.2; hgDAF12 agonist: -0.1

What do the screens show for `O=C(Nc1nc2ccccc2[nH]1)c1ccc(OC(F)F)cc1`?
DAX1 inh-1: -2.0; SMARCA2 act: 1.9; ssDAF-12 act: -0.3; DAX1 inh-2: 0.6; hcDAF-12 act: 2.7; hgDAF12 agonist: 11.0*

How did Cc1cc(NC(=O)CN2CCN(c3ccccc3O)CC2)no1 do in these assays?
DAX1 inh-1: -0.1; SMARCA2 act: -1.5; ssDAF-12 act: 1.1*; DAX1 inh-2: 0.2; hcDAF-12 act: 0.5; hgDAF12 agonist: 0.1

Results for CCOC(=O)c1cnn(-c2ccccc2)c1-n1cccc1C(=O)C(=O)Nc1ccccc1C(F)(F)F ?
DAX1 inh-1: -0.4; SMARCA2 act: -0.9; ssDAF-12 act: -1.3; DAX1 inh-2: -0.3; hcDAF-12 act: -1.4; hgDAF12 agonist: -1.4

What do the screens show for `Cc1ccc(C(=O)NCCC(=O)N2CCCC2)cc1`?
DAX1 inh-1: 6.1*; SMARCA2 act: 4.8; ssDAF-12 act: 0.6; DAX1 inh-2: 0.6; hcDAF-12 act: 5.2; hgDAF12 agonist: 13.1*

Results for O=C(NCCNC(=O)c1ccccc1)c1ccccc1 ?
DAX1 inh-1: 0.2; SMARCA2 act: 1.8; ssDAF-12 act: -0.6; DAX1 inh-2: 0.4; hcDAF-12 act: -1.2; hgDAF12 agonist: 1.0

What do the screens show for `O=C(NC1=NCCS1)c1cccc(NC(=O)c2ccco2)c1`?
DAX1 inh-1: -0.6; SMARCA2 act: -1.9; ssDAF-12 act: -0.6; DAX1 inh-2: -0.1; hcDAF-12 act: 3.6; hgDAF12 agonist: 0.1

How did O=C(COC(=O)c1n[nH]c2ccccc12)Nc1ccccc1 do in these assays?
DAX1 inh-1: 10.1*; SMARCA2 act: 1.2; ssDAF-12 act: -0.5; DAX1 inh-2: 2.5; hcDAF-12 act: 2.1; hgDAF12 agonist: 9.8

How did Cc1oc2c(C)c3oc(=O)c(CCC(=O)NCCCN4CCOCC4)c(C)c3cc2c1C do in these assays?
DAX1 inh-1: 6.7*; SMARCA2 act: -1.3; ssDAF-12 act: -0.4; DAX1 inh-2: 0.2; hcDAF-12 act: -1.7; hgDAF12 agonist: -2.3

How did O=C(N/N=C/c1ccccc1OCc1ccccc1)c1cccs1 do in these assays?
DAX1 inh-1: 0.0; SMARCA2 act: 7.9*; ssDAF-12 act: -0.9; DAX1 inh-2: 0.3; hcDAF-12 act: -0.2; hgDAF12 agonist: 8.4

What do the screens show for `CCn1cnc2cc(NCc3ccc(C)cc3)ccc21`?
DAX1 inh-1: 2.4; SMARCA2 act: 3.3; ssDAF-12 act: -0.7; DAX1 inh-2: 4.4*; hcDAF-12 act: 1.0; hgDAF12 agonist: 4.3

What do the screens show for `CCOc1ccc(C(=O)O/N=C(\N)c2ccc([N+](=O)[O-])cc2)cc1OCC`?
DAX1 inh-1: 1.0; SMARCA2 act: 0.2; ssDAF-12 act: -1.3; DAX1 inh-2: 0.4; hcDAF-12 act: -0.2; hgDAF12 agonist: -2.5

Results for C/C=C/c1ccc(OCC(=O)Nc2ccc(C(N)=O)cc2)c(OC)c1 ?
DAX1 inh-1: 1.0; SMARCA2 act: -1.0; ssDAF-12 act: 1.1*; DAX1 inh-2: -0.4; hcDAF-12 act: 0.7; hgDAF12 agonist: 1.0

How did CCOC(=O)C1CCCN(C(=O)c2sc3nc4n(c(=O)c3c2C)CCC4)C1 (centres undefined) do in these assays?
DAX1 inh-1: 0.6; SMARCA2 act: -1.8; ssDAF-12 act: -1.0; DAX1 inh-2: 1.1; hcDAF-12 act: -1.7; hgDAF12 agonist: 0.2

What do the screens show for `COC(=O)c1ccc(NC(=S)Nc2ccc(O)cc2)cc1`?
DAX1 inh-1: -0.1; SMARCA2 act: -2.1; ssDAF-12 act: -0.4; DAX1 inh-2: -0.9; hcDAF-12 act: -0.5; hgDAF12 agonist: -0.7

Results for Cc1cnc(C(=O)OC(C(=O)c2c[nH]c3ccccc23)c2ccccc2)cn1 (centres undefined) ?
DAX1 inh-1: 0.5; SMARCA2 act: -0.1; ssDAF-12 act: 0.9*; DAX1 inh-2: 2.3; hcDAF-12 act: 1.2; hgDAF12 agonist: -0.2

How did O=C(Nc1cccc(-c2cn3ccccc3n2)c1)c1cccc(Cl)c1 do in these assays?
DAX1 inh-1: -0.5; SMARCA2 act: 1.3; ssDAF-12 act: -1.6; DAX1 inh-2: -2.0; hcDAF-12 act: -2.2; hgDAF12 agonist: -2.8

How did COc1ccccc1N(C)S(=O)(=O)c1ccc(C(=O)OCC(=O)NCc2ccco2)cc1 do in these assays?
DAX1 inh-1: 0.4; SMARCA2 act: 1.7; ssDAF-12 act: -1.0; DAX1 inh-2: -0.4; hcDAF-12 act: -1.0; hgDAF12 agonist: -1.5

How did Cc1nn(C)cc1NC(=O)C[C@H]1CC[C@H]2[C@@H](COc3ccc(NC(=O)Nc4ccccc4)cc3C(=O)N2C)O1 do in these assays?
SMARCA2 act: -2.3; ssDAF-12 act: 0.0; DAX1 inh-2: 0.6; hcDAF-12 act: 2.4; hgDAF12 agonist: 0.9

How did C(#Cc1ccccc1)Cn1nnc2ccccc21 do in these assays?
DAX1 inh-1: 1.4; SMARCA2 act: -0.8; ssDAF-12 act: -0.9; DAX1 inh-2: 1.2; hcDAF-12 act: 0.1; hgDAF12 agonist: 3.5

What do the screens show for `CCNC(=S)Nc1ccc(NC(=O)c2ccccc2O)cc1`?
DAX1 inh-1: -1.5; SMARCA2 act: -1.4; ssDAF-12 act: 1.6*; DAX1 inh-2: 0.1; hcDAF-12 act: 1.5; hgDAF12 agonist: -0.1
